These results are taken from PubChem BioAssay AID1476 (National Center for Advancing Translational Sciences (NCATS), 2009).

About 4,500 (2.2%) of roughly 200,000 compounds were called active. Roughly 12% stayed inconclusive and do not appear here. The call rests on the fitted dose curve; in most records, active means well fitted inhibition curve with a large enough effect; inconclusive means small, poorly fitted or top-dose-only effect, or effect the other way; inactive means flat fitted curve, though single readings scatter. The list comes from a sample in which actives are over-represented; it also holds similar structures and randomly drawn compounds.
Potency means the concentration at half of the fitted maximal effect.

In the assay the target is Cruzipain (Trypanosoma cruzi) (UniProt P25779). In words: qHTS Assay for Promiscuous and Specific Inhibitors of Cruzain (without detergent). Further: nearly all actives have a fitted effect of over 40% in size. The note with it: purified cruzain, Z-FR-AMC fluorescence, no detergent. How it is done: Cruzain is a cysteine protease from the tropical parasite Trypanosoma cruzi. Dual qHTS experiment was performed against the NCGC compound collection in order to 1) identify novel inhibitors of the enzyme and 2) profile the compound collection for promiscuous inhibitors operating via colloidal aggregation (by performing detergent-free and detergent-containing comparison screens). Cruzain was assayed by the use of fluorogenic coumarin-based substrate Z-FR-AMC: proteolytic cleavage releases AMC, whose fluorescence is measured at 360 nm excitation and 450 nm emission. Purified cruzain was supplied by the labs of Prof. James McKerrow and Brian Shoichet, UC San Francisco.
Cruzipain (Trypanosoma cruzi), sequence (P25779 123-467 limits assumed): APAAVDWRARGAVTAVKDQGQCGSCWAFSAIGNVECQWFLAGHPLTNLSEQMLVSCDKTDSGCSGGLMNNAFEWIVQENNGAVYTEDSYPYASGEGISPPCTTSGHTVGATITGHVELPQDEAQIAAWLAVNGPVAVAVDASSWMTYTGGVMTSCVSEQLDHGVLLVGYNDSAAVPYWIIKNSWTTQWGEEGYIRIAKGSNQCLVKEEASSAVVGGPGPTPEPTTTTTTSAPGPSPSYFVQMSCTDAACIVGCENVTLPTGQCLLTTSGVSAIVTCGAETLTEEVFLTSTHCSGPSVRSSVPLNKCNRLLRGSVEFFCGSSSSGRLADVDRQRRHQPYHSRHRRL
This assay had 0.00005% Triton X-100 concentration. See also releated assay "qHTS Assay for Promiscuous and Specific Inhibitors of Cruzain (with detergent)" with 0.01% Triton X-100.
See following references for additional details:
Assay Provider: Shoichet, Brian; University of California, San Fancisco
Screening Center PI: Austin, C.P.
Screening Center: NIH Chemical Genomics Center [NCGC]
Buffer: 100 mM Sodium Acetate, pH 5.5, 5 mM DTT, Triton X-100 concentration: 0.01%.
Buffer in columns 3 and 4 as negative control (no enzyme).
Substrate solution: 2 uM final concentration of Z-FR-AMC (catalog number I-1160, Bachem) dispensed throughout the plate.
Enzyme: 1.5 nM Cruzain final concentration in columns 1, 2, 5-48. Column 1 is neutral (100% activity). Column 2 contained titration of covalent inhibitor K11777, starting concentration 1 mM, then 1:2 dilution in duplicate).
Three uL of enzyme or buffer were dispensed to 1536-well Greiner black solid bottom plates. Compounds and controls (23 nL) were transferred via Kalypsys PinTool. The plates were incubated for 15 min at room temperature, and then 1 uL of substrate solution was added to start the reaction. The plates were immediately transferred to and read 4 times every 30 seconds for 2 min on ViewLux High-throughput CCD imager (Perkin-Elmer) using 360 nm excitation and 450 nm emission fluorescence protocol. The fluorescence intensity difference between the third and the first time points (time lapse of 60 seconds) was used to compute reaction progress.
With `CCC(=O)Nc1ccc2nc(SCC(=O)N3CCc4ccccc43)sc2c1`, the max response, negative = inhibition is 26.9% (inactive).

With `CCCCN1CC(c2nc3ccccc3n2CCCCOc2ccc(C)cc2C)CC1=O` (stereo unspecified), the max response, negative = inhibition was 1.93% (inactive).

Turning to `CC(C)(C)n1nnnc1C(c1ccc2ncccc2c1)N1CCSCC1` (stereo unspecified), the Potency was 7.94 µM (active).

Regarding `O=C(Nc1cc2c3c(c1)C1CCCC1CN3CC1CCCC21)c1ccc([N+](=O)[O-])cc1` (stereo unspecified), the Potency is 25.1 µM (active).

On to `O=C(COc1ccc([N+](=O)[O-])cc1)Nc1ccc(N2CCCC2)cc1`, for which the Potency was 7.94 µM (active).

As for `COc1ccc(-n2c(SCC(=O)Nc3ccc(Cl)c(C)c3)nc3n[nH]c(C)c3c2=N)cc1`, the max response, negative = inhibition was -5.01% (inactive).

As for `COc1ccc([N+](=O)[O-])cc1NC(=O)CCc1ccccc1`, the max response, negative = inhibition was -3.31% (inactive).

For the compound `CCN(CC)S(=O)(=O)c1ccc2c(c1)N(CC(=O)NCC(C)c1ccccc1)C(=O)CO2` (stereo unspecified), the max response, negative = inhibition is 13.8% (inactive).

As to `CCCc1cc(=O)n2[nH]c(NCc3ccc(CC)cc3)nc2n1`, the max response, negative = inhibition was -8.1% (inactive).

`O=c1cnc2cnc(Nc3ccccc3)nc2n1Cc1ccc(F)cc1`: the Potency is 20 µM (active).

Take `Cc1ccc2nc(NC(=O)c3nc(SCc4ccccc4F)ncc3Cl)sc2c1`: the max response, negative = inhibition is 16.1% (inactive).

With `CCc1ccc(NC(=O)N2CCN(C(=O)c3nsc4ccccc34)CC2)cc1`, the max response, negative = inhibition is -5.87% (inactive).

As to `O=C(NCCS(=O)(=O)N1CCN(c2ccc(F)cc2)CC1)c1ccccc1Br`, the max response, negative = inhibition is -13% (inactive).

In the case of `O=C(NC1CC(=O)N(c2ccc(F)cc2)C1)c1cccs1` (stereo unspecified), the max response, negative = inhibition was 8.85% (inactive).

Consider `COc1ccc(OCc2cccc(C(=O)N3CCCC3)c2)cc1`, for which the max response, negative = inhibition is 22.1% (inactive).

Take `C=CC(=O)c1ccc2ccccc2c1`: the Potency is 2.51 µM (active).

Turning to `COc1ccc2oc(-c3ccc(C)c(NC(=O)c4sc5ccccc5c4Cl)c3)nc2c1`, the max response, negative = inhibition is -7.77% (inactive).

Turning to `COc1ccc(NC(=O)CNC(=O)Cn2ccc3ccccc3c2=O)c(OC)c1`, the max response, negative = inhibition is 10.4% (inactive).

Regarding `Cc1ccccc1CNC(=O)CCc1cn(Cc2ccccc2C)c2ccccc12`, the max response, negative = inhibition is 0.523% (inactive).

Regarding `COc1ccc(CNC(=O)c2cc3c(s2)-c2ccccc2OC3)cc1`, the max response, negative = inhibition is 16.2% (inactive).

Regarding `CC1Cc2ccccc2N1C(=O)c1cc2sccc2n1Cc1ccccc1` (stereo unspecified), the Potency is 25.1 µM (active).

For the compound `Cc1nn2c(=O)cc(COC(=O)CNC(=O)c3ccc(F)cc3)nc2s1`, the max response, negative = inhibition is -12.1% (inactive).

`Cc1cccc(NC(=O)N2CCN(C)c3ncccc32)c1C`: the max response, negative = inhibition is 2.65% (inactive).

As for `CCS(=O)(=O)c1ncc(N(Cc2ccc(F)cc2)Cc2ccco2)c(C(=O)Nc2cc(C)ccc2C)n1`, the max response, negative = inhibition was -19.1% (inactive).

As to `C=CCNC(=O)/C(=C\c1cccc([N+](=O)[O-])c1)NC(=O)c1ccccc1`, the max response, negative = inhibition was 10.7% (inactive).

As for `CC(=O)c1sc(NC(=O)c2ccc(C)cc2)nc1C`, the max response, negative = inhibition was -25% (inactive).
